PubChem BioAssay AID743364 (National Center for Advancing Translational Sciences (NCATS), 2014)
Activity calls are given as the source filed them. Calls come from the whole dose curve; as a rule, active = well fitted curve in the direction sought with a large enough effect; inactive = no such curve, though single readings can be large or run the other way.

Experiment: qHTS profiling of inhibitors of Plasmodium falciparum (3D7) proliferation (acoustic dispense)
Conditions: P. falciparum 3D7 in erythrocytes, SYBR Green, 72 h; series mostly up to 49.8 µM

Row | Compound | outcome
1 | O=C(Nc1cn[nH]c1-c1nc2ccc(CN3CCOCC3)cc2[nH]1)NC1CC1 | inactive
2 | COc1ccc(-c2nc(N3CCOCC3)c3sc(CN(C)c4ncc(C(=O)NO)cn4)cc3n2)cn1 | inactive
3 | CCc1cc(Nc2nccc(-c3c(-c4ccc(OC)c(C(=O)Nc5c(F)cccc5F)c4)nc4ccccn34)n2)c(OC)cc1N1CCC(N2CCN(S(C)(=O)=O)CC2)CC1 | inactive
4 | CC[C@]1(O)C[C@H]2CN(CCC3=c4ccccc4=N[C]3[C@@](C(=O)OC)(c3cc4c(cc3OC)N(C)[C@H]3[C@@](O)(C(N)=O)[C@H](O)[C@]5(CC)C=CCN6CC[C@]43[C@@H]65)C2)C1 | inactive
5 | CN[C@@H](C)C(=O)N[C@H]1CCCC[C@H]2CC[C@@H](C(=O)N[C@@H](c3ccccc3)c3cn(CCCCc4ccc(CCCCn5cc([C@@H](NC(=O)[C@@H]6CC[C@@H]7CCCC[C@H](NC(=O)[C@H](C)NC)C(=O)N76)c6ccccc6)nn5)cc4)nn3)N2C1=O | inactive
6 | CCC[C@H](Nc1nc(-c2ccc(NC(=O)NCC)c(OC)c2)ncc1C)c1cccnc1 | inactive
7 | CC(C)[C@H](C(=O)Nc1ccc(C(=O)NO)cc1)c1ccccc1 | inactive
8 | O=C1C(=O)c2ccccc2C(O)=C1C1CCC(c2ccc(Cl)cc2)CC1 (stereo unspecified) | inactive
9 | CCOC(=O)[C@H](CCc1ccccc1)N[C@H]1CS[C@H](c2cccs2)CN(CC(=O)O)C1=O | inactive
10 | Cc1[nH]c2ccccc2c1CCNCc1ccc(C=CC(=O)NO)cc1 | inactive
11 | CCCC[C@@H]1C[C@@H](C(=O)NC([C@H](C)Cl)[C@H]2O[C@H](S)[C@H](O)[C@@H](O)[C@@H]2O)N(C)C1 (stereo partly specified) | inactive
